Compound activity (PubChem)
Sampled rows, rich in hits. Any-hit rate of the full collection: about 21%.
Pf growth 96h: inhibits malaria parasite growth, 96 h | 6.9% of 320,000 active | Potency, µM (series often up to 28.7 µM), for the others: top-dose activity change, negative = inhibition, usual class: inhibitors | P. falciparum luciferase reporter growth, 96 h | AID 504834; further: potency means the concentration at half of the fitted maximal effect; on the % scale 0 is the no-effect control and ±100 the full control effect
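P. falciparum expressing integrated firefly luciferase, in erythrocytes at 2% hematocrit, 0.05% parasitemia, incubated with compounds 96 h at 37 C, 5% CO2. Growth inhibition read as loss of luminescence; two-generation exposure targets delayed-death apicoplast inhibitors.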
HCV inhibitor: inhibitors of hepatitis C virus infection; AID 651820; 3.4% of 340,000 active; Potency, µM (highest dose often 41.8 µM), without a hit: at the highest dose activity change, negative = inhibition, usual class: inhibitors; Huh7.5.1 HCVcc-Cre infection, luciferase reporter, 44 h; further: potency means the concentration at half of the fitted maximal effect; on the % scale 0 is the no-effect control and ±100 the full control effect
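Whole-lifecycle infectious HCVcc-Cre system; cells 1,000/well, compound then virus (~0.5 moi) added 4 h after plating, 44 h culture. Luciferase read 15 sec following 15 min substrate incubation, room temp.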
HCMV inh: human cytomegalovirus inhibition; activity change, negative = inhibition, % at 57.5 µM; AID 1259415; HFF cells, HCMV-luciferase reporter, 72 h; stronger effect = lower value; 4.5% of 410,000 active; in the data active means activity change below about -60%; inconclusive means no clear call, values can overlap the other calls; inactive means above about -39%; further: on the % scale 0 is the no-effect control and ±100 the full control effect
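HFF cells seeded 16 h at 37C, treated with compounds, infected with luciferase-reporter HCMV at MOI 1 PFU/cell; luciferase read at 72 h post infection, normalized to buffer-only and Salinomycin controls.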
Pf growth 48h: inhibits P. falciparum growth in the first generation, 48 h | P. falciparum luciferase growth in erythrocytes, 48 h | Potency, µM (series often up to 28.7 µM), for the others: top-dose activity change, negative = inhibition, actives largely listed as inhibitors | 5.9% of 310,000 active | AID 504832; further: potency means the concentration at half of the fitted maximal effect; on the % scale 0 is the no-effect control and ±100 the full control effect
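A one-generation exposure of luciferase-tagged malaria parasites in RPMI 1640/Albumax erythrocyte culture, 37 C and 5% CO2. Inhibition is inferred from decreased luminescence after adding detection reagent.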
CHX counter: counter-screen for Shiga toxin inhibitors: cycloheximide protein synthesis inhibition | max response, % | 12% of 300,000 active | cell reporter, cycloheximide protein synthesis inhibition counterscreen; in the data active means max response mostly above about 13%, no sharp cut-off; inactive means mostly below about 14%; further: read at 38.3 µM for the half of the compounds with a filed dose; 0% is about no effect
Shiga inhibitor: blocks Shiga toxin action in Vero cells; 9.2% of 290,000 active; Vero cells, Shiga toxin protein synthesis inhibition reporter; inhibition, % at 38.7 µM; AID 2315; in the data active means inhibition mostly above about 28%, no sharp cut-off; inactive means mostly below about 43%; further: 0% is about no effect
An asterisk follows results filed as active; ? = inconclusive; / = no result given. Unless noted, the call rests on the fitted dose curve; in most records, active means well fitted inhibition curve with a large enough effect; inconclusive means small, poorly fitted or top-dose-only effect, or another doubt; inactive means no such curve, though single readings can be large or run the other way.

SMILES | Pf growth 96h | HCV inhibitor | HCMV inh | Pf growth 48h | CHX counter | Shiga inhibitor
CCC1CCCCN1C(=O)c1ccc2c(c1)N(Cc1cccc(Cl)c1)C(=O)c1ccccc1S2(=O)=O (stereo not given) | / | / | 20.6 | / | / | /
O=C(NCCCN1CCOCC1)c1cc(-c2ccccc2)on1 | / | ? | 80.2 | 59.1% | 13.4* | 136.6*
Cc1cc(OCC(O)CN2CCc3ccccc3C2)ccc1Cl (stereo not given) | -29.6% | -29.5% | -29.9 | 27.0% | -1.4 | -2.6
Cc1occc1-c1nc(-c2ccncc2)no1 | 12.6% | 15.5% | 37.0 | 76.1% | 33.6* | 79.8*
Cc1ccc(SCc2cn3c(C)cc(C)nc3n2)cc1 | -5.9% | 21.9% | 15.6 | 11.2% | 23.2* | 69.5*
Cc1cccc(CSc2nc3nc(C)cc(C)n3n2)c1 | -26.3% | 4.8% | -8.0 | 16.3% | -1.5 | -4.8
O=C(NCc1ccc(Cl)cc1)C1CCN(S(=O)(=O)c2ccc(N3CCCC3=O)cc2)CC1 | 13.1µM* | 11.2µM* | ? | -17.7% | 3.1 | 17.1
O=C(Nc1c(C(=O)N2CCN(c3ccccc3)CC2)oc2ccccc12)c1ccc(Br)o1 | / | / | -28.3 | / | / | /
O=C(CSc1nnc(NC(=O)C2CC(=O)N(c3ccc(F)cc3)C2)s1)NCC1CCCO1 (stereo not given) | 4.8% | 19.1% | 13.9 | -17.4% | -1.3 | -9.5
COc1ccc(CNS(=O)(=O)c2cc(Br)cc3c2N(C(C)=O)C(C)C3)cc1 (stereo not given) | 4.15µM* | 19.0% | -39.4 | -8.3% | -1.5 | -4.8
CN(C)c1ccc(/C=C2\SC(N3CCCCC3)=NC2=O)cc1 | 4.15µM* | -5.2% | 13.8 | 52.1% | 40.8* | /
CC(=O)N(/N=C/c1ccc(C)cc1)c1nc(CCl)cs1 | 76.7% | 7.5% | 13.7 | -1.5% | 2.3 | 30.5
O=C(Nc1ccc(S(=O)(=O)N2CCCCC2)cc1)C1CCCN(C(=O)c2ccc(Cl)cc2)C1 (stereo not given) | 11.7µM* | -23.4% | -64.7* | ? | -4.4 | 6.6
CCOC(=O)c1cc2sccc2n1CC(=O)OC | / | 10.1% | -9.8 | 4.7% | 0.9 | -14.1
Cc1ccc(-n2nc3c(c2NC(=O)c2ccc4c(c2)OCO4)CS(=O)C3)cc1 (stereo not given) | 163.2% | 14.4% | -16.1 | -1.9% | -1.1 | 17.7
Cc1c(C(=O)Nc2ccccc2)sc2nc[nH]c(=O)c12 | ? | 0.9% | 129.4 | 51.6% | 14.6* | -3.5
CCn1c(C(C)NC(=O)c2cccc(C)c2)n[nH]c1=S (stereo not given) | -0.5% | -16.4% | 3.8 | 8.4% | -0.9 | 4.4
O=C1CCC(C(=O)Nc2cccc(S(=O)(=O)Nc3ccccc3F)c2)=NN1 | / | 1.7% | -12.8 | / | / | /
CCn1c(=O)cc(SCC(=O)NCCCN2CCN(c3ccccc3F)CC2)c2ccccc21 | ? | ? | 80.0 | 11.7µM* | 15.3 | -6.3
CC(NC(=O)c1ccco1)C(=O)O (stereo not given) | 43.0% | 5.7% | 11.2 | 31.6% | / | /
O=C(N/N=C/c1cccs1)c1ccc2nc[nH]c2c1 | 16.4% | 10.8% | 31.7 | 81.2% | 20.4 | 49.3
CC1CCCCN1CCCNC(=O)c1c(O)nc2ccccn2c1=O (stereo not given) | 11.2% | 14.9% | -38.0 | 15.6% | 2.8 | 20.8
COc1cccc2c1NC1(c3ccccc3)c3ccccc3-n3nncc3CN1C2=O (stereo not given) | / | / | -4.3 | / | / | /
O=C(Nc1ccc(Cl)cc1)Nc1cccnc1 | ? | 4.0% | 0.6 | / | 37.2* | 55.4*
CCOC(=O)NC(=S)Nc1cccc(C)n1 | / | / | -62.5* | / | / | /
SMILES | Pf growth 96h | HCV inhibitor | HCMV inh | Pf growth 48h | CHX counter | Shiga inhibitor
O=C(Nc1ccc(N2CCN(C(=O)c3ccc(Cl)cc3)CC2)cc1)c1cc2ccccc2o1 | 5.86µM* | 12.8% | -32.1 | / | -2.0 | 22.3
CC(=O)c1sc(NC(=O)c2ccc(C(C)(C)C)cc2)nc1C | 44.5% | -14.9% | 51.9 | 86.6% | 67.2* | 158.2*
O=C(/C=C/c1ccc(F)cc1)Nc1ccc(S(=O)(=O)N2CCOCC2)cc1 | ? | ? | -38.6 | 10.4µM* | 10.2 | 10.2
O=C(O)c1ccccc1C(=O)Nc1nc(-c2ccc3ccccc3c2)cs1 | 6.9% | ? | -20.9 | 39.3% | 36.4* | 65.9*
Cc1nc(C(F)(F)F)ccc1C(=O)N1CCCC(C(=O)O)CC1 (stereo not given) | / | / | 64.4 | / | / | /
COc1ccc(-c2nn(-c3ccccc3)cc2/C=N/NC(=O)c2ccc3c(c2)OCO3)cc1 | ? | / | / | ? | 14.4 | 58.8
Cc1cc(Nc2ccc(C)c(Cl)c2)nc(N2CCOCC2)n1 | ? | ? | 78.7 | ? | 7.5* | 13.0
O=C(CCl)Nc1ccc2c(c1)OCO2 | 14.7µM* | ? | -61.4* | ? | 33.8* | 25.7
COc1cc(OC)cc(C(=O)NC(C(=O)NNC(=O)CN(C)S(=O)(=O)c2ccc(C)cc2)C(C)C)c1 (stereo not given) | / | -2.2% | 50.7 | / | / | /
NC(=S)NN=Cc1c[nH]c2nccnc12 | / | / | -17.5 | / | / | /
COc1cccc(NC(=O)c2cccc(OC)c2OC)c1 | / | ? | 72.3 | 140.8% | 69.8* | 125.1*
Cc1cc2n(n1)C(c1ccc(N(C)C)cc1)Nc1ccccc1-2 (stereo not given) | 2.5% | ? | 135.7 | 86.0% | 47.5* | 48.1*
CSCc1c(C(=O)OCC(=O)c2ccc[nH]2)oc2ccccc12 | 0.8% | ? | / | -2.0% | / | /
CC1CCc2nc(NC(=O)Cc3ccc(Cl)cc3)sc2C1 (stereo not given) | / | / | 9.9 | / | / | /
O=C(CSc1nnc(-c2cccs2)n1-c1ccccc1)N1CCCC1 | 9.28µM* | 10.3% | -19.0 | 1.5% | -6.3 | -8.7
CCOc1ccc(S(=O)(=O)N2CCCCC2)cc1NC(=O)Cc1cccs1 | ? | ? | 12.2 | ? | / | /
COC(=O)N/N=C(\C)c1cccc(C(F)(F)F)c1 | 15.2% | -2.4% | 35.8 | 0.0% | 28.9* | 34.0
COc1ccccc1NS(=O)(=O)c1ccc(C(=O)NCC(c2ccc(F)cc2)N2CCOCC2)cc1 (stereo not given) | / | 5.0% | 10.8 | / | / | /
N#Cc1cccc(NC(=O)CCNS(=O)(=O)c2ccc3c(c2)CCN3C(=O)C2CC2)c1 | / | / | -2.9 | / | / | /
O=C(NC1CCCC1)C(c1cc2c(cc1[N+](=O)[O-])OCO2)N1CCCC1 (stereo not given) | 55.2% | 5.1% | 62.7 | 63.7% | 18.4* | 65.5*
CCOc1ccc(-c2c(C(=O)N/N=C/c3ccc(C)cc3)nnn2-c2nonc2N)cc1 | -10.9% | ? | ? | ? | -2.0 | 1.4
CCn1cc(C(=O)N2CCN(c3cccc(Cl)c3)CC2)c(=O)c2cc(S(=O)(=O)N3CCCCC3)ccc21 | / | / | 10.5 | / | / | /
COc1cc(CC(=O)OCC(=O)c2c[nH]c3ccccc23)cc(OC)c1OC | 13.1µM* | ? | 18.2 | 4.15µM* | / | /
CCOC(=O)c1cnc(SCC(=O)NCc2cccs2)nc1N | 56.9% | -4.8% | -37.7 | 11.7% | -1.5 | 3.7
COc1ccc(CCNC(=O)c2ccc3c(c2)N(Cc2cccc(Cl)c2)C(=O)CS3)cc1OC | / | / | -61.1* | / | / | /
